Results from the supplement of paper PMC11732987, “Enantioselective OTUD7B fragment discovery through chemoproteomics screening and high-throughput optimisation” (Communications Chemistry, 2025).

Legend:
Test in all cases: log2 ratio of Biotin-Ahx-Ub-VS probe labelling (fragment/DMSO); higher = less target engagement (more negative = stronger competition), active = hit call of the paper (q ≤ 0.05, log2 ratio ≤ -1)
Details in all cases: compound concentration: 200 uM; treatment time: 3 h
[1] = target: T1, ALG13 (UniProt Q9NP73)
T1 sequence (whole entry): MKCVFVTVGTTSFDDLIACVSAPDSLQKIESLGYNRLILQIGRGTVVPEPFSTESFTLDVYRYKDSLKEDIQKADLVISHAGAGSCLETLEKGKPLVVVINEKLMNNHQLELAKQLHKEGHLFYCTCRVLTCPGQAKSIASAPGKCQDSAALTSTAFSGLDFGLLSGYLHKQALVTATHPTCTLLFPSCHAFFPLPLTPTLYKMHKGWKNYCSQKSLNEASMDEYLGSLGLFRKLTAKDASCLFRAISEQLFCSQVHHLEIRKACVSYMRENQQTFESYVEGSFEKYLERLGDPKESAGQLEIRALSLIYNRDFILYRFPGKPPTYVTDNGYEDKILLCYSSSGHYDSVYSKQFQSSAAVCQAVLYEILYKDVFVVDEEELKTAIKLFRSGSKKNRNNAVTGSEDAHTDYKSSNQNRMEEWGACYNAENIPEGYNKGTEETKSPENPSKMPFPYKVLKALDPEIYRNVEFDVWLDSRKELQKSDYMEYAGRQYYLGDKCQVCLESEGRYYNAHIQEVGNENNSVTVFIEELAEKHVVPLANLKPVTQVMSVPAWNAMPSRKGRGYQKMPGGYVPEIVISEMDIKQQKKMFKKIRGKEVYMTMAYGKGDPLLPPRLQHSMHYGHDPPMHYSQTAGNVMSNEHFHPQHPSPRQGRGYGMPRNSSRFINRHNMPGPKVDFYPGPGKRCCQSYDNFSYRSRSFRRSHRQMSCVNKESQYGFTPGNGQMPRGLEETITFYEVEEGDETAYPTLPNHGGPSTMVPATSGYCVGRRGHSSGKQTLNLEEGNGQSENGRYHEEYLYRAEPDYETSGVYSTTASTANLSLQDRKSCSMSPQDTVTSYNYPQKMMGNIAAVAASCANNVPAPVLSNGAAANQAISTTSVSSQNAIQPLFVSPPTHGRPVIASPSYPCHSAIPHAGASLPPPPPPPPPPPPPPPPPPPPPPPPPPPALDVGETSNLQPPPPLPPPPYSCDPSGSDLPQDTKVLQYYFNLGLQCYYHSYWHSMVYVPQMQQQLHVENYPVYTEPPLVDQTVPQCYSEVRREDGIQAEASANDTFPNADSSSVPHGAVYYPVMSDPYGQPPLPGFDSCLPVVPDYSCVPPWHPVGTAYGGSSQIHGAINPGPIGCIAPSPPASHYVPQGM
Outline: (§1)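 Labelling with Biotin-Ahx-Ub-VS (0.5 µM final, 1 h) followed a 3 h triplicate treatment of HEK293T lysate (495 µg per sample, Tris/CHAPS/IGEPAL buffer with protease inhibitors) with fragment at 200 µM or vehicle. Labelled DUBs were NeutrAvidin-enriched, digested with LysC and trypsin, and run by diaPASEF LC-MS/MS. The values, average log2 fragment/vehicle ratios by unpaired t-test, come from global-median-normalised Spectronaut label-free quantities. Proteins with ≥2 unique peptides were used.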

[2] = target: ATXN3 (UniProt P54252)
Outline: as §1

[3] = target: T2, BAP1 (UniProt Q92560)
T2 sequence (whole entry): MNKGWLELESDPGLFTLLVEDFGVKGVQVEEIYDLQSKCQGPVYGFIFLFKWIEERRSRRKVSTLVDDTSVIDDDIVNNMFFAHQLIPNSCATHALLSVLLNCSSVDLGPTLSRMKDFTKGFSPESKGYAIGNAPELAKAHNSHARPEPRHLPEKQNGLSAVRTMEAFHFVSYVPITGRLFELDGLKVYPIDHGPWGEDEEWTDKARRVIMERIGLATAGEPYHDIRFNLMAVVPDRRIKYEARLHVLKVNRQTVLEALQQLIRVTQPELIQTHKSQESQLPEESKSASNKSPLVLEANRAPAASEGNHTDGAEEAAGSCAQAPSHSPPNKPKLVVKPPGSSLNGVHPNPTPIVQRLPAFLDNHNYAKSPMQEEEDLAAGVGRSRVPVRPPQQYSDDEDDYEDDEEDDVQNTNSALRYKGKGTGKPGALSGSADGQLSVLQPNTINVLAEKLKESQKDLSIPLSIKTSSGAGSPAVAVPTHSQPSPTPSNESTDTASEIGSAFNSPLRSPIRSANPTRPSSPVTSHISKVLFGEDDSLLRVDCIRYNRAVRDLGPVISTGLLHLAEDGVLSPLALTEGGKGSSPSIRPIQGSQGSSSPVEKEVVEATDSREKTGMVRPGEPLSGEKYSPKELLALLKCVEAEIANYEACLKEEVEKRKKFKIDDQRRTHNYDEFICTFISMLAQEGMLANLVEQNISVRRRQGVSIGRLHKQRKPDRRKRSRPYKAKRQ
Outline: as §1

[4] = target: EIF3F (UniProt O00303)
Outline: as §1

[5] = target: EIF3H (UniProt O15372)
Outline: as §1

[6] = target: T3, FAM105A (UniProt Q9NUU6)
T3 sequence (whole entry): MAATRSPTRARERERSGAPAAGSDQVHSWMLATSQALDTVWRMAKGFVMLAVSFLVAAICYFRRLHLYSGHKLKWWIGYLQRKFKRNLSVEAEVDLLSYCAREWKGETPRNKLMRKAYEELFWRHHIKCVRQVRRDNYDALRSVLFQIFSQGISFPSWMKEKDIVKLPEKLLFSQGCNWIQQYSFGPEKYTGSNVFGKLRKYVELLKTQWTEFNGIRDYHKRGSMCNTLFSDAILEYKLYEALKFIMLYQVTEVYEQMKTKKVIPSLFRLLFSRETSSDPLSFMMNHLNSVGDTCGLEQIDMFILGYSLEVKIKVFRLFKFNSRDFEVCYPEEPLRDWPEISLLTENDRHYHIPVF
Outline: as §1

[7] = target: OTUB1 (UniProt Q96FW1)
Outline: as §1

[8] = target: T4, OTUD4 (UniProt Q01804)
T4 sequence (whole entry): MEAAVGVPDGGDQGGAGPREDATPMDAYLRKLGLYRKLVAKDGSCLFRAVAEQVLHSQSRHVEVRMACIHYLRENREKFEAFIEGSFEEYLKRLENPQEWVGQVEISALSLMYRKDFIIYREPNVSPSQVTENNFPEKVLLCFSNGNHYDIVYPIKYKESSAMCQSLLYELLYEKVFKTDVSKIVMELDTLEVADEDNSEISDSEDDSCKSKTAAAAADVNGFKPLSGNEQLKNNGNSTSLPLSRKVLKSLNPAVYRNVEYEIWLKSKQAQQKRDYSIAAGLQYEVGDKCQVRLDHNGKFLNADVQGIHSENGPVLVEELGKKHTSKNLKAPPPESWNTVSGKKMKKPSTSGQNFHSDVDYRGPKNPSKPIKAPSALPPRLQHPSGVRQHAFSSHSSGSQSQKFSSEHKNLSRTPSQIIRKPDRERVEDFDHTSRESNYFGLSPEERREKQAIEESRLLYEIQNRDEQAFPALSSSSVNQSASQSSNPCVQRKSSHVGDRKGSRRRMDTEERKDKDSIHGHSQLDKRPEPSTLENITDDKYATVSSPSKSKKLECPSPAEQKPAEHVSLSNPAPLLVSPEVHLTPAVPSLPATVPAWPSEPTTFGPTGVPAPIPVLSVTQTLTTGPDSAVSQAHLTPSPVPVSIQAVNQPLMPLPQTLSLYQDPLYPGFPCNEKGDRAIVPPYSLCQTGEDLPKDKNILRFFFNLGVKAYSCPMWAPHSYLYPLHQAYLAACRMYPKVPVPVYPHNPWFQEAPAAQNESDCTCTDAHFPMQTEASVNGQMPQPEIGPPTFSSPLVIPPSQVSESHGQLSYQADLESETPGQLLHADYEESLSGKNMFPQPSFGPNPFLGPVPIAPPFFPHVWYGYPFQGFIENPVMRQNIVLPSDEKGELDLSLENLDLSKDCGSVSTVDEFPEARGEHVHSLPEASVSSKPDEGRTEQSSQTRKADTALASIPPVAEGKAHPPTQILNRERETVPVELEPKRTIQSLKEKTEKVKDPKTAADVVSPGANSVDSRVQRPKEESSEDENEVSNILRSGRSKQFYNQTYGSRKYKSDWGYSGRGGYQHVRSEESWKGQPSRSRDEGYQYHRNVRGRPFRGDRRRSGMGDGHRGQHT
Outline: as §1

[9] = target: T5, OTUD5 (UniProt Q96G74)
T5 sequence (whole entry): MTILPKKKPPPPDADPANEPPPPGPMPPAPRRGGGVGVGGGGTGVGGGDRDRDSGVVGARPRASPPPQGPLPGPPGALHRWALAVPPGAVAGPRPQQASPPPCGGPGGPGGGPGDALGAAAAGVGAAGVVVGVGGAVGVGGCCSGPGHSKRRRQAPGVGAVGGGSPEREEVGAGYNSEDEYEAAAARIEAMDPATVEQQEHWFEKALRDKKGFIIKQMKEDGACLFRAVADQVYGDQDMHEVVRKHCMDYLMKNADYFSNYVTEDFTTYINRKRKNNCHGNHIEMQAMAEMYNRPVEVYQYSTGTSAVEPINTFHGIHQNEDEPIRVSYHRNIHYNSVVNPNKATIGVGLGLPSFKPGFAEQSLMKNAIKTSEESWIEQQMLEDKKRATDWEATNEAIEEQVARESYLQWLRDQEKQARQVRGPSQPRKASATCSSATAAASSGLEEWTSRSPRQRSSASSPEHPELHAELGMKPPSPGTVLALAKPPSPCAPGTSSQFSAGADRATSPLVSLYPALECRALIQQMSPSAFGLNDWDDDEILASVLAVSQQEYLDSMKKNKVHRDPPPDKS
Outline: as §1

Measured: log2 ratio of Biotin-Ahx-Ub-VS probe labelling

ATXN3, sequence (P54252 whole entry): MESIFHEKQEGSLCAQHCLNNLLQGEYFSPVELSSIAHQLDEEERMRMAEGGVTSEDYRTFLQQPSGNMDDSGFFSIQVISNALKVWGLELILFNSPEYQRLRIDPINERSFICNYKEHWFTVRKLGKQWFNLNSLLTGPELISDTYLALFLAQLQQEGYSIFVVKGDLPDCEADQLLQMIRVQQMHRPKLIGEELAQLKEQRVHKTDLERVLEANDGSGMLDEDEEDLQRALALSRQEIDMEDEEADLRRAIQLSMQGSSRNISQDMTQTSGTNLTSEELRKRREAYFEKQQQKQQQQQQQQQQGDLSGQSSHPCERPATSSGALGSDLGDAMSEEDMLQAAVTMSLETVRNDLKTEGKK
EIF3H, sequence (O15372 whole entry): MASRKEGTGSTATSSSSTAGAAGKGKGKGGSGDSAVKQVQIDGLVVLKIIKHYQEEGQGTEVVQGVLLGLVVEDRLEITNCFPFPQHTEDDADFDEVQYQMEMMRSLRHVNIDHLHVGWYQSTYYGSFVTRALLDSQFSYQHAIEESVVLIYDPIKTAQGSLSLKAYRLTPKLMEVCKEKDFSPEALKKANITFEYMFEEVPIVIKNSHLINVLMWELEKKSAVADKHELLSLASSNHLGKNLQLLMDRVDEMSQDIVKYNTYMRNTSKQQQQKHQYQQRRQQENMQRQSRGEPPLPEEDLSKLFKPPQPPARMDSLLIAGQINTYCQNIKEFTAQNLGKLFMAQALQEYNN
OTUB1, sequence (Q96FW1 whole entry): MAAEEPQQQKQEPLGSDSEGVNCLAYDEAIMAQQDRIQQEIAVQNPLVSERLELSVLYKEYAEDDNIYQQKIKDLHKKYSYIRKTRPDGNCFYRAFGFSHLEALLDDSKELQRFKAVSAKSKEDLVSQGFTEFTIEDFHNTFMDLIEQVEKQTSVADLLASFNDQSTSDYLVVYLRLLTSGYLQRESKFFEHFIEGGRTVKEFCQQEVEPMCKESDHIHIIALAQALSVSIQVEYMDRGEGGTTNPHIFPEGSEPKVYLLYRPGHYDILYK
EIF3F, sequence (O00303 whole entry): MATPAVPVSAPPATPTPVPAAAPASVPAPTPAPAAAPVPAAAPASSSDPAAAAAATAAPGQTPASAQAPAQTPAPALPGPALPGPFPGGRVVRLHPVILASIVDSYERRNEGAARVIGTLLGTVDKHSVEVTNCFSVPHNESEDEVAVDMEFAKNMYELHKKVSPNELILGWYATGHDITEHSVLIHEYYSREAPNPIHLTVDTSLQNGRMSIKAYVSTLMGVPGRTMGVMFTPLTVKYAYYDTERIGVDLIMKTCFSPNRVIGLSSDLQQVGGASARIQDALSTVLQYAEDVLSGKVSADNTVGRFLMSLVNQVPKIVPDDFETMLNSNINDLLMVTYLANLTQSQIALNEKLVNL

CC(c1ccccc1)N(C)C(=O)CCl (centres undefined)
inactive: [1] -0.0878 | [2] -0.667 | [3] -0.362 | [4] 0.107 | [5] 0.0952 | [6] -0.093 | [7] 0.146 | [8] -0.0165 | [9] -0.419
